# Laboratory results as given in PubChem BioAssay (NCATS).
# Values joined by “and” are separate entries in the source; they are usually repeats but may differ in a detail not shown here. Identical values can stand only once. Records with an inconclusive call do not appear. Entries that show only a call come without a potency. Active and inactive are the calls of the source. Unless noted, the call rests on the fitted dose curve.
# Legend:
# [1] = qHTS for Inhibitors of the Functional Ribonucleoprotein Complex (vRNP) of Lymphocytic Choriomeningitis Arenaviruses (LCMV): Viability assay - alamar blue signal for LCMV Primary Screen (AID 1347085; calls by dose curve; tested in HEK293 reporter line; further: nearly all actives have a fitted effect of over 80% in size; further: potency means the concentration at half of the fitted maximal effect)
# [2] = target: Nucleoprotein (Lymphocytic choriomeningitis virus (strain Armstrong)) (UniProt P09992); test: qHTS for Inhibitors of the Functional Ribonucleoprotein Complex (vRNP) of Lymphocytic Choriomeningitis Arenaviruses (LCMV): LCMV Primary Screen - GLuc reporter signal (AID 1347086); further: nearly all actives have a fitted effect of over 70% in size; further: potency means the concentration at half of the fitted maximal effect
# Nucleoprotein (Lymphocytic choriomeningitis virus (strain Armstrong)), sequence (P09992 whole entry, looked up): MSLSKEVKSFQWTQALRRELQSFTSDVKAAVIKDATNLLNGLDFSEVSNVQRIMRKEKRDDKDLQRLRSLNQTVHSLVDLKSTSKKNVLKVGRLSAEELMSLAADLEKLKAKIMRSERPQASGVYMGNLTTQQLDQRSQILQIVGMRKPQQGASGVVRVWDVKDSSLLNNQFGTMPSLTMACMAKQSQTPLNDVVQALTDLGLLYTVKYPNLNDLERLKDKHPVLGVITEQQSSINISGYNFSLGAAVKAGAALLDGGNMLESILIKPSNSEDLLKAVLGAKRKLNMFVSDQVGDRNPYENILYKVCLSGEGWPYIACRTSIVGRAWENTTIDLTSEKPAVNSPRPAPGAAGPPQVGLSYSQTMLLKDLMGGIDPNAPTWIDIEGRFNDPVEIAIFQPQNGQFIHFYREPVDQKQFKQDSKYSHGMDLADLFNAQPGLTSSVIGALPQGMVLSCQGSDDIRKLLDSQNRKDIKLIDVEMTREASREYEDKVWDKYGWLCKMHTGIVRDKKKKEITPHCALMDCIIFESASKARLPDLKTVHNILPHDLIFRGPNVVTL
# [3] = Inducers of the Endoplasmic Reticulum Stress Response (ERSR) in human glioma: Validation (AID 504836; active means well fitted curve in the direction sought with a large enough effect)
# In short: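 Stably transfected U87-MG glioma cells carrying a GRP78-based luciferase sensor; 16 h compound incubation. Luminescence end-point read 10 min after Bright-Glo addition at room temperature.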
# [4] = Cytotoxicity counterscreen for inhibitors of SARS-CoV-2 cell entry (AID 1645845); further: nearly all actives have a fitted effect of over 50% in size; further: potency means the concentration at half of the fitted maximal effect
# In short: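 HEK293-ACE2 cells (Expi293F stably expressing human ACE2) seeded overnight, then compound for 1 h plus 48 h at 37C. Viability as ATP content by luminescence; normalized to wells with cells and media-only wells.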
# [5] = Primary qHTS to identify inhibitors of SARS-CoV-2 cell entry (AID 1645846); conditions: activity change, negative = inhibition: at 57.1 µM (top of the series) unless noted; further: nearly all actives have a fitted effect of over 45% in size
# In short: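 HEK293-ACE2 (Expi293F, stable hACE2), 1500 cells/well, o/n 37C; cpd 23 nL pin, 1 h; MLV-PP w/ SARS-CoV-2-S (Wuhan-Hu-1, Δ19 C-term); 48 h 37C; Bright-Glo luminescence; normalized vs S-PP and bald PP.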
# [6] = target: Bile acid receptor (Homo sapiens) (UniProt Q96RI1); test: qHTS assay for small molecule agonists of farnesoid X receptor signaling (AID 588527); conditions: HEK293T FXR-UAS-bla, beta-lactamase ratio, 16 h; activation: stronger effect = higher value
# Bile acid receptor (Homo sapiens), sequence (Q96RI1 whole entry, looked up): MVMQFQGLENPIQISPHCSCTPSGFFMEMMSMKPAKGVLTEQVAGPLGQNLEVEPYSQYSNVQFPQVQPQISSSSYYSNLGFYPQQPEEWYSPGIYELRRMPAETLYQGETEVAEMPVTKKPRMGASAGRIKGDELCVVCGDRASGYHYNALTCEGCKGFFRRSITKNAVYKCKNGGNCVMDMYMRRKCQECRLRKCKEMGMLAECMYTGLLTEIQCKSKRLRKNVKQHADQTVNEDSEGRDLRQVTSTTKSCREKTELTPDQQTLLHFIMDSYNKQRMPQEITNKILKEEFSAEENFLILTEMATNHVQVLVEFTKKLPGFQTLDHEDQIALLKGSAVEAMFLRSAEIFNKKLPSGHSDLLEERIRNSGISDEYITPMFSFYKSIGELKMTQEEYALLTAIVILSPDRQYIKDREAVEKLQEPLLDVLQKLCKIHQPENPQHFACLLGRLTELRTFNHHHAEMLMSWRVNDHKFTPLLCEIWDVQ
# In short: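 FXR-UAS-bla HEK293T, 10% dialyzed FBS; cpds up to 92 uM titration, 16 h 37 C; CCF4 dye 2 h RT; fluorescence. Normalized to chenodeoxycholic acid 100 uM (100%) and DMSO (0%); Hill fit gives EC50, efficacy.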
# [7] = target: Peroxisome proliferator-activated receptor delta (Homo sapiens) (UniProt Q03181); test: qHTS assay for small molecule agonists of peroxisome proliferator-activated receptor delta signaling (AID 588534)
# Peroxisome proliferator-activated receptor delta (Homo sapiens), sequence (Q03181 whole entry, looked up): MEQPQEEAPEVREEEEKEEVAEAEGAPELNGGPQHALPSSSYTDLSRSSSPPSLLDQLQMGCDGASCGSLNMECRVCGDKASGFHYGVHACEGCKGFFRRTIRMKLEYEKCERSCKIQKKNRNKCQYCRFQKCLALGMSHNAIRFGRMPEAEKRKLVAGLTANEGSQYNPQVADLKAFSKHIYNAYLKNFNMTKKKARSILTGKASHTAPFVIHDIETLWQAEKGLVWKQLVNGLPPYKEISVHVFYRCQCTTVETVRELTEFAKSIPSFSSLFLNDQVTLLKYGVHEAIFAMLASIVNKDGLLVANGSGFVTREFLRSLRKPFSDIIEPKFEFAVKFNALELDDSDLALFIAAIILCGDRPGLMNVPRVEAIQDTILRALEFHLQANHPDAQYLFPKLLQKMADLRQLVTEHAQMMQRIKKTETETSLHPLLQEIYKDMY
# In short: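 Cell-based beta-lactamase reporter assay run in agonist mode: cells seeded and incubated 5 hrs at 37 C, compounds added and incubated 18 hrs at 37 C. CCF4 dye fluorescence read after 2 hrs at RT; EC50 and efficacy from Hill fits.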
# [8] = Confirmatory qHTS to identify inhibitors of SARS-CoV-2 cell entry (AID 1645844); further: potency means the concentration at half of the fitted maximal effect; nearly all actives have a fitted effect of over 45% in size
# In short: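 HEK293-ACE2 cells were pretreated 1 h with compound, then infected with MLV-based pseudoparticles bearing C-terminally truncated Wuhan-Hu-1 spike for 48 h at 37C; luciferase luminescence normalized to spike PP and bald PP wells.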
smiles,measurement,setting,value
COC1CC2C=C(C)C=CC=CC(=O)NC(c3ccccc3)CC=CCCC(O)CC(=O)C2=C1O (configuration not stated),Potency,[1],inactive
same,Potency,[2],inactive
Cc1ccc(S(=O)(=O)/C=C/C#N)cc1,outcome,[3],inactive
same,Potency,[1],inactive
O=S(=O)(NCCNCC=Cc1ccc(Br)cc1)c1cccc2cnccc12,Potency,[1],inactive
same,Potency,[2],inactive
O=C(CC(O)CCc1ccccc1)c1ccc(O)cc1 (configuration not stated),Potency,[2],inactive
CC(=O)/C=C1\C(=O)N(C)c2ccccc21,outcome,[3],inactive
same,Potency,[1],inactive
CC1(C)CNc2cc(NC(=O)c3cccnc3NCc3ccncc3)ccc21,Potency,[1],34.3 µM (active)
same,Potency,[4],inactive
same,Potency,[5],inactive
CCN(CC)CCOc1ccc(C(=C(Cl)c2ccccc2)c2ccccc2)cc1,Potency,[2],inactive
NS(=O)(=O)c1ccc(NC2=CC(=O)c3ccccc3C2=O)cc1,Potency,[1],38.5 µM (active)
same,Potency,[2],12.2 µM (active)
same,Potency,[4],inactive
same,Potency,[5],inactive
Cc1cccc(O)c1C,activation,[6],-0.773% (inactive)
same,Potency,[7],inactive
same,Potency,[1],inactive
same,Potency,[2],inactive
C[C@@]1(c2cc(-c3cncnc3)c(F)cc2F)CCSC(N)=N1,Potency,[1],13.7 µM (active)
same,Potency,[4],inactive
same,"activity change, negative = inhibition",[5],-2.33%
Nc1ccc(N=Nc2ccc(-c3ccc(N=Nc4c(S(=O)(=O)O)cc5cc(S(=O)(=O)O)c(N=Nc6ccccc6)c(O)c5c4N)cc3)cc2)c(N)c1,Potency,[2],inactive
COc1c(O)c(=O)n2c3ccccc3c3ccnc1c32,Potency,[2],inactive
CCC[C@H](N[C@@H](C)C(=O)N1[C@@H]2CCCC[C@H]2C[C@H]1C(=O)O)C(=O)OCC,Potency,[1],inactive
same,Potency,[4],inactive
same,"activity change, negative = inhibition",[5],1.44%
C=CC(=O)N1CCC[C@@H](n2nc(-c3ccc(Oc4ccccc4)cc3)c3c(N)ncnc32)C1,Potency,[1],21.7 µM (active)
same,Potency,[4],inactive
same,Potency,[5],inactive
N#Cc1cc([N+](=O)[O-])c2sc(C(N)=O)[n+]([O-])c2c1,outcome,[3],inactive
same,Potency,[1],inactive
same,Potency,[2],inactive
CC(C)(C)c1nc2c3cc[nH]c(=O)c3c3cc(F)ccc3c2[nH]1,Potency,[1],inactive
same,Potency,[2],inactive
same,Potency,[8],1.71 µM (active)
same,Potency,[4],inactive
COc1ccc(-c2cc(=O)c3c(O)cc(O[C@@H]4O[C@H](CO[C@@H]5O[C@@H](C)[C@H](O)[C@@H](O)[C@@H]5O)[C@@H](O)[C@H](O)[C@@H]4O)cc3o2)cc1O,Potency,[2],10.9 µM (active)
C[C@@]12C=Cc3occc3[C@H]1CC[C@@]13C[C@@H](CC[C@H]12)[C@@](O)(CO)C3,Potency,[1],inactive
same,Potency,[2],inactive
CCCC(=O)OCCC(C)C,Potency,[1],inactive
same,Potency,[2],inactive
COc1ccc(CCOC2OC(CO)C(OC(=O)/C=C/c3ccc(O)c(OC)c3)C(O[C@H]3O[C@@H](C)[C@H](O)[C@@H](O)[C@H]3O)C2O)cc1O (some centres not stated),Potency,[1],inactive
same,Potency,[2],inactive
CCCCCCCCc1ccc(CCC(N)(CO)CO)cc1,Potency,[1],inactive
same,Potency,[2],inactive
same,Potency,[4],7.08 µM (active) and 25.1 µM (active)
CN(C)c1ccc2cc(C(=O)N[C@@H](CCCN=C(N)CCl)C(=O)NCc3ccccc3)ccc2c1,Potency,[1],34.3 µM (active)
same,Potency,[4],inactive
same,"activity change, negative = inhibition",[5],-26.4%
